In all, about 190,000 compounds went through this assay and about 1,300 (0.68%) were called active. The sample holds actives, similar compounds and a random draw of the others, so the mix is not that of the screen. Cut-off read from the data, not from the text of the source: active = inhibition above about 50%; inactive = the rest.
Each compound was assayed against Mannose-6-phosphate isomerase (Homo sapiens) (UniProt P34949) (assay: MPI inhibition at elevated mannose 6-phosphate – biochemical, fluorescence intensity, high mannose 6-phosphate, primary screen (AID 1220)). Details: recombinant PMI enzyme, coupled fluorescence intensity; at 20 µM; active compounds read high.
Chain of Mannose-6-phosphate isomerase (Homo sapiens) (P34949 whole entry, looked up): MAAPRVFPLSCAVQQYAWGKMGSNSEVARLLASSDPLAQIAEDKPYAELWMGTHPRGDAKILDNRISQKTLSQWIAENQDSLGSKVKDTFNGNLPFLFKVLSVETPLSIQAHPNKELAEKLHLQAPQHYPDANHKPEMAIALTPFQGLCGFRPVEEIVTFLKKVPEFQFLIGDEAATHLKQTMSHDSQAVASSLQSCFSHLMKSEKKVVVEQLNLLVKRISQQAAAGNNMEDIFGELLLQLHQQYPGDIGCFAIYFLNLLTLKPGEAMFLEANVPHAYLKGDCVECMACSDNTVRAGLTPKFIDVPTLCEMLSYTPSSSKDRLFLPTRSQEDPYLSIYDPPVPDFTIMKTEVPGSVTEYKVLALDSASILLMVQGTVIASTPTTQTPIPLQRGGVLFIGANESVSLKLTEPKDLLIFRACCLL

SMILES	inhibition
CCOc1cc(N2CCOCC2)c(OCC)cc1NC(=O)CSc1ncn[nH]1	53% (active)
COc1ccc(Oc2ccccc2C#N)cc1	4.7% (inactive)
CC(=O)Nc1ccc2ccccc2c1	6.5% (inactive)
CCOC(=O)c1cc(CC)sc1/N=C/C1=C(O)CC(C)(C)CC1=O	7.3% (inactive)
CC[n+]1ccc(/C=C/c2ccc(N(C)C)cc2)c2ccccc21	-4.8% (inactive)
Cc1ccn(-c2cc(O)c(-n3ccc(C)n3)cc2O)n1	13.9% (inactive)
O=[N+]([O-])c1ccc(Cc2ccncc2)cc1	-1.9% (inactive)
Cc1ccc(O)c(CNc2ccccn2)c1	-7.2% (inactive)
CC(/C=C/c1ccccc1)=N\Nc1ccccc1[N+](=O)[O-]	0.8% (inactive)
COCCCNc1ncnc2c1[nH]c1ccccc12	16.1% (inactive)
CCn1cc(S(=O)(=O)CC(=O)Nc2ccc(C)cc2)c2ccccc21	-0.5% (inactive)
NC(=O)C1=C[C@@H](c2ccc(Br)cc2)C[C@@H](OCc2ccc(CO)cc2)O1	27.4% (inactive)
COc1ccc2c(c1)CCC1C2=NN(/C(C)=C/C(C)=O)C1c1cccc(F)c1 (centres undefined)	44.4% (inactive)
COc1ccc(NC(=O)/C=C/c2ccc3c(c2)OCO3)cc1	8.9% (inactive)
CCC(C)c1ccc(O)c(N)c1 (centres undefined)	31.5% (inactive)
CCCN1CCN(CCCNC(=S)Nc2ccc(OC)cc2)CC1	6.6% (inactive)
COc1ccc(O)c(C=Nc2cc(C)on2)c1	23.9% (inactive)
CCN(CC)S(=O)(=O)c1cccc(C(=O)Nc2ccc(C#N)cc2)c1	16.5% (inactive)
O=C(O)C/C=C(\NC(=O)OCc1ccccc1)C(=O)OCc1ccccc1	-163% (inactive)
Cc1ccccc1-n1c(-c2ccncc2)n[nH]c1=S	-11.7% (inactive)

SMILES	inhibition
CC(=O)NC(=S)Nc1sc2c(c1C(N)=O)CCC(C)C2 (centres undefined)	-3% (inactive)
CCOc1ccc(Br)cc1/C=N/O	16.4% (inactive)
COc1ccc(OC/C(O)=C(\C#N)c2nc3ccccc3[nH]2)cc1	1.2% (inactive)
COc1ccc(CCNC(=O)CN2C(=O)NC(C)(c3ccc([N+](=O)[O-])cc3)C2=O)cc1 (centres undefined)	-0.6% (inactive)
O=C(NC(=S)Nc1cccc2cccnc12)c1ccccc1	10% (inactive)
CCOc1cc(NC(=S)NCc2ccco2)c(OCC)cc1NC(C)=O	7.1% (inactive)
C#CC(CC)(CC)NC(=O)Nc1ccccc1C(=O)OC	64.6% (active)
COCCN1C(=O)/C(=C/c2ccc(OCc3ccc(C(=O)O)cc3)c(OC)c2)SC1=Nc1ccccc1	5.1% (inactive)
Cc1nc(NCC2CCCO2)c2nnn(Cc3ccccc3)c2n1 (centres undefined)	-3% (inactive)
Cc1cc(N2CCN(C)CC2)nc2ccc(NC(=S)NCCCN3CCc4ccccc4C3)cc12	58.5% (active)
Cc1oc2c(c1C(=O)O)C(=O)c1ccccc1C2=O	-9.6% (inactive)
CCn1cc([N+](=O)[O-])c(C(=O)NCc2ccc(Cl)cc2)n1	-5% (inactive)
O=[N+]([O-])c1cccc(C2Nc3cccc4cccc(c34)N2)c1	-12.5% (inactive)
Cc1cc(NCCCn2ccnc2)n2nc(-c3ccc(F)cc3)cc2n1	-14.3% (inactive)
COc1ccccc1-c1nc2cc3ccccc3cc2nc1-c1ccccc1	50.6% (active)
CC(C)CCN(C(=O)CNC(=O)c1cccs1)C(C(=O)NC1CCCC1)c1ccncc1 (centres undefined)	-1.9% (inactive)
COc1cc(N/C=C2\CC(=O)NC(C)=C2C#N)cc(OC)c1OC	70.9% (active)
COc1ccc([C@H](C)NC[C@H](O)c2ccc(O)c(NC=O)c2)cc1	10.4% (inactive)
CCCCC(=O)Nc1ccc(NC(=S)NC(=O)c2cccs2)cc1OC	14.4% (inactive)
Cc1ccc(-n2c(=S)[nH]c3sc4c(c3c2=O)CCc2ccccc2-4)cc1	24.1% (inactive)

SMILES	inhibition
CNC(=O)/C(C#N)=C/c1ccc(-c2ccccc2[N+](=O)[O-])o1	61% (active)
Oc1c(Br)cc(Br)cc1C=Nc1ccc2c(c1)OCO2	48.6% (inactive)
CC(=O)N/N=C/c1c(C)[nH]n(-c2ccccc2)c1=O	7.9% (inactive)
COc1cc(CN2CCN(S(=O)(=O)c3ccc(NC(C)=O)cc3)CC2)cc(OC)c1O	50.8% (active)
Cc1cc(C)nc(N2N=C(c3ccccc3)CC2=O)n1	26.8% (inactive)
Cc1cccc(C(=O)Oc2ccccc2-c2nnco2)c1	-9.6% (inactive)
O=C1CN2NC(=S)N(c3ccccc3)C2=CN1c1ccc(Cl)cc1	-1.1% (inactive)
CCn1c(C)nc2cc(C(=O)N/N=C/c3cccc(OC)c3O)ccc21	-8.6% (inactive)
Cc1cc(C(=O)COc2cccnc2[N+](=O)[O-])c(C)n1Cc1cccs1	64.4% (active)
COc1ccc(NC2CC(=O)N(C(C)C)C2=O)cc1 (centres undefined)	8.8% (inactive)
COC(=O)c1ccc(/C=N/NC(=S)NCCN2CCOCC2)cc1	-1.5% (inactive)
CC(=O)N1CCC(N(CCCOC(C)C)C(=O)Nc2ccc(C)c(C)c2)CC1	0.4% (inactive)
CC(C)c1cc(Nc2cccc(O)c2)cc(C(C)C)c1O	53.6% (active)
Cc1ccc(-n2nnnc2SCC(=O)NNC(=O)c2ccc([N+](=O)[O-])cc2)cc1	8.5% (inactive)
C=CCn1c(O)c(CN2CCCCC2)c(C)c(C#N)c1=O	70.2% (active)
COc1cccc(-n2c(N)c(C#N)c3ccc([N+](=O)[O-])cc3c2=O)c1	16.8% (inactive)
CC1=C(C(=O)Nc2ccccc2)C(c2ccccc2[N+](=O)[O-])NC(=O)N1 (centres undefined)	53.3% (active)
CC1CCCC(C)N1/N=C/c1ccc(Cl)cc1 (centres undefined)	-10.4% (inactive)
CCOc1ccc(N=C2NN=C(c3cc(C)n(CC4CCCO4)c3C)CS2)cc1 (centres undefined)	-81.4% (inactive)

From PubChem BioAssay AID1220 (Sanford-Burnham Center for Chemical Genomics, 2008)
